Results taken from PubChem BioAssay (Tox21).
Several values for one entry are separate records, joined by “and”; a condition that tells them apart may be missing. Equal values may be shown once. Inconclusive results are not listed. A call without a number means that no potency is given here. Activity calls are given as the source filed them. Calls come from the whole dose curve; as a rule, active = well fitted inhibition curve with a large enough effect in the repeat runs; inconclusive = weak or mixed curves; inactive = no such curve, though single readings can be large or run the other way.

Molecular target: Cytochrome P450 2C9 (Homo sapiens) (UniProt P11712)
Assay: Cytochrome P450 Family 2 Subfamily C Member 9 (CYP2C9) small molecule antagonists: luciferase reporter qHTS assay (AID 1671198); note: nearly all actives have a fitted effect of over 50% in size
Details: P450-Glo CYP2C9 enzyme assay, luciferin luminescence; series mostly up to 115 µM
Text: U.S. Tox21 Program National Center for Advancing Translational Sciences [NCATS] U.S. Environmental Protection Agency [EPA] National Institutes of Environmental Health Sciences [NIEHS] National Toxicology Program [NTP] U.S. Food and Drug Administration [FDA] Tox21 Assay Overview: Cytochrome P450 (CYP) enzymes are membrane-bound hemeproteins that play a key role in metabolism of drugs and xenobiotics. Evaluation of the effect of chemicals on CYP isozymes is useful to minimize the adverse drug reactions and toxicities in drug development process. Tox21 chemicals were tested for their effect on CYP enzyme activities by using P450-Glo (TM) screening systems (Promega Corporation, Madison, WI). These systems provide a luminescent method containing proluciferin substrates and are converted to luciferin products by CYP isozymes. The luciferin products formed are detected with a luciferin detection reagent, and the amount of light produced is proportional to CYP activity. P450-Glo (TM) CYP2C9 screening system (Catalog. No. V9790) was used to detect the compounds that interfere in CYP2C9 activity.
Tox21 Assay Protocol Summary: Two ul of enzyme-substrate mix was dispensed into medium binding white/solid 1536-well plates (Greiner Bio-One North America Inc., Monroe, NC) using a BioRaptr Flying Reagent Dispenser (FRD, Beckman Coulter, Brea, CA). […] The assay plates were incubated at room temperature for 10 min. Then 2 ul of NADPH regeneration solution was added to each well of the assay plates using an FRD and incubated at 37C for 1 h. The reaction was stopped by adding 4 ul of detection reagent using an FRD and after 20 min incubation at room temperature the luminescence signal was measured using a ViewLux plate reader (Perkin Elmer, Shelton, CT). Data were expressed as relative luminescence units.
Potency is the fitted concentration of half-maximal effect.

Chain of Cytochrome P450 2C9 (Homo sapiens) (P11712 whole entry, looked up): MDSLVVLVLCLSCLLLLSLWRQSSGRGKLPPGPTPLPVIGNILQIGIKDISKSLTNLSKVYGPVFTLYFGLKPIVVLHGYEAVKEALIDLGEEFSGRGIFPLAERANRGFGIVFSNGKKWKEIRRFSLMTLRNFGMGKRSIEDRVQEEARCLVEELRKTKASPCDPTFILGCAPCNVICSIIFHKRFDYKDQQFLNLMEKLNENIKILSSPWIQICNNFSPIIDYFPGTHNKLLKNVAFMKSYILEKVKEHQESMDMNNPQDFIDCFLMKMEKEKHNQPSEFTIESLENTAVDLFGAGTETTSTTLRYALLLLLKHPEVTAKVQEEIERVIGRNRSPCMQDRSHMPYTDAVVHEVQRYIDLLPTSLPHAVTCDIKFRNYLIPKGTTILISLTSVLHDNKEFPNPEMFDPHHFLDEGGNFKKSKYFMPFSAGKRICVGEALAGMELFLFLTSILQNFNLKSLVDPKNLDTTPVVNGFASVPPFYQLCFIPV

Structure (SMILES)	Potency
Clc1ccccc1	inactive
Cc1cccc(C)c1NC1=NCCCS1	inactive
CCCC[N+](CCCC)(CCCC)CCCC	inactive
CCOP(=O)(O)C(N)=O	inactive
OCC1CO1 (stereo not given)	inactive
COc1ccc2c(c1OC)C(=O)O[C@H]2[C@@H]1c2cc3c(cc2CCN1C)OCO3	5.49 µM (active)
O=C(O)C(Cl)(Cl)Br	inactive
CN1CC[C@]23c4c5ccc(O)c4O[C@H]2[C@@H](O)CC[C@H]3[C@H]1C5	inactive
CCCCCCCCCCCC[N+](C)(C)CCOc1ccccc1	63.3 µM (active)
COC1=CC(=O)O[C@@H](/C=C/c2ccc3c(c2)OCO3)C1	2.71 µM (active)
CCOP(=S)(OCC)SCSc1cc(Cl)ccc1Cl	inactive
CCC(C)(C)c1ccc(O)c(C(C)(C)CC)c1	4.43 µM (active) and 5.64 µM (active)
CCOC(=O)NC(O)C(Cl)(Cl)Cl (stereo not given)	inactive
CCOC(=O)c1cn2nc(OP(=S)(OCC)OCC)cc2nc1C	5.03 µM (active)
O=C(O)C(F)(F)C(F)(F)C(F)(F)C(F)(F)C(F)(F)F	15.9 µM (active)
CCC(C)(C)O	inactive
COc1ccc(C(=O)c2c(C)n(CCN3CCOCC3)c3ccccc23)cc1	12.3 µM (active)
CCCCCBr	inactive
CCCCCCCCCCCCN(C)C	inactive
Nc1ccccc1C(=O)OCC(O)CO (stereo not given)	inactive

Structure (SMILES)	Potency
ClCc1ccccc1Cl	inactive
O=C(N/N=C/c1ccc([N+](=O)[O-])o1)c1cc([N+](=O)[O-])cc([N+](=O)[O-])c1O	30.9 µM (active)
C1CCNCC1	inactive
C[N+]1(CCF)[C@@H]2CC[C@H]1CC(OC(=O)C(O)(c1ccccc1)c1ccccc1)C2 (stereo not given in full)	inactive
CC(C)(C)CC(C)(C)c1ccc(O)cc1	22.4 µM (active) and 15.5 µM (active)
CC(C)c1ccc(OP(=O)(Oc2ccc(C(C)C)cc2)Oc2ccc(C(C)C)cc2)cc1	2.26 µM (active) and 3.17 µM (active) and 2.83 µM (active)
O=P(OCC(Br)CBr)(OCC(Br)CBr)OCC(Br)CBr (stereo not given)	16.1 µM (active) and 16.9 µM (active)
NP(N)(=O)NC(=O)c1ccc(F)cc1	inactive
O=[N+]([O-])O[C@H]1CO[C@H]2[C@@H]1OC[C@H]2O[N+](=O)[O-]	inactive
Nc1ccc2c(c1)Cc1ccccc1-2	15.8 µM (active)
CCCBr	inactive
CCCCNC(=O)OCC#CI	5 µM (active) and 5.03 µM (active)
O=C(Cc1ccccc1)OCCc1ccccc1	20 µM (active)
O=C1CC[C@@]2(O)[C@H]3Cc4ccc(O)c5c4[C@@]2(CCN3CC2CC2)[C@H]1O5	inactive
O=C(O)c1cc(I)cc(I)c1I	13.6 µM (active)
C[N+](C)(C)CC1CO1 (stereo not given)	inactive
O=C(CCl)CCl	inactive
CC1(C)[C@H](C(=O)O[C@H](C#N)c2cccc(Oc3ccccc3)c2)[C@@H]1C=C(Br)Br	1.86 µM (active) and 3.99 µM (active)
CC(Cl)C(=O)O (stereo not given)	inactive
O=C1c2ccccc2C(=O)N1SC(Cl)(Cl)Cl	24.8 µM (active) and 11.2 µM (active)
